# Experimental data from PubChem BioAssay.
# Assay: small molecules captured by biotinylated probe aFGF2 – biochemical, small-molecule microarray, fluorescence 635/667, stem cell growth factor project, primary screen (AID 1067);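 further: measures binding of biotinylated aFGF2 protein to printed compounds on slides; z-score merges feature fluorescence and signal-to-noise across triplicate slides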
# Conditions: higher = more signal
row,Compound,composite z-score
1,O=C/C=C/c1ccc2c(c1)OCO2,-0.115
2,CN(C)C(=O)[C@@]1(CCC(=O)OC(C)(C)C)N=C(c2ccc(OCCCO)cc2)O[C@H]1c1ccccc1,0.112
3,C=C(C(=O)CC[C@H](OC(C)=O)c1ccc(OCCO)cc1)C(C)C,-0.134
4,O=c1cccc(C=Cc2ccccc2)o1,-0.144
5,C=CCC(OC(C)=O)[C@@H]1[C@@H](N(Cc2cccc3ccccc23)C(=O)c2cccc3ccccc23)c2cc(OCCCO)ccc2N1C(=O)c1ccc2ccccc2n1 (stereo partly drawn),0.0083
6,COc1ccc(CCNC(=O)[C@@]2(c3ccc([N+](=O)[O-])cc3)CC(=O)N(CC34CC5CC(CC(C5)C3)C4)[C@@H]2c2ccc(CO)cc2)cc1,-0.0039
7,COCCOC(=O)N1C(=O)[C@@]2(c3ccccc31)[C@H](C(=O)Nc1nc3ccccc3s1)[C@H]1C(=O)O[C@H](c3ccccc3)[C@H](c3ccccc3)N1[C@@H]2c1ccc(OCCO)cc1,-0.0426
8,CC(C)(C)OC(=O)CC[C@@]1(C(=O)NCCN2CCOCC2)N=C(c2ccc(OCCCO)cc2)O[C@@H]1c1ccccc1,0.0189
9,C=CC(COC(C)=O)NS(=O)(=O)c1ccc(Br)cc1 (stereo not drawn),-0.105
10,[N-]=[N+]=Nc1ccccc1[C@H]1OC(c2ccc(OCCCO)cc2)=N[C@@]1(CCS(=O)(=O)c1ccccc1)C(=O)O,0.051
11,CC(C)NC(=O)[C@@H]1c2ccccc2C(=O)N(Cc2ccccc2)[C@H]1c1ccc(CO)cc1,0.0411
12,COCCOC(=O)N1C(=O)[C@@]2(c3cc(C#CCC(C(=O)OC)C(=O)OC)ccc31)[C@H](c1ccc(O)cc1)N1[C@H](c3ccccc3)[C@H](c3ccccc3)OC(=O)[C@H]1[C@@H]2C(N)=O,0.0661
13,CC(C)c1ccc(NN2C(C(O)c3cccc(O)c3)C=CC3C(=O)N(c4ccccc4)C(=O)C32)cc1 (stereo not drawn),0.0864

# Assay: small molecules captured by biotinylated probe aFGF10 – biochemical, small-molecule microarray, fluorescence 635/667, stem cell growth factor project, primary screen (AID 1071);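 further: score merges 667 nm spot intensity and signal to noise from triplicate slides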
# Conditions: higher = more signal
row,Compound,composite z-score
1,O=C(OCCF)C1=CCC(c2cccc(Cl)c2)O1 (stereo not drawn),0.193
2,COC(=O)[C@@]1(Cc2ccc(OC)cc2)[C@H]2c3cc(C(=O)N4CCCC4)n(Cc4ccccn4)c3C[C@H]2CN1C(=O)c1ccccc1,1.11
3,CC(C)=CCCC(C)=CC(O)C1C=CC2C(=O)N(c3ccccc3)C(=O)C2N1Nc1ccccc1 (stereo not drawn),1.16
4,[N-]=[N+]=NCc1ccccc1[C@H]1OC(c2ccc(OCCCO)cc2)=N[C@@]1(CCS(=O)(=O)c1ccccc1)C(=O)N1CCOCC1,1.03
5,COC(=O)[C@@]1(Cc2ccccc2)[C@H]2c3cc(C(=O)N4CCCC4)n(Cc4ccc(C)o4)c3C[C@H]2CN1C(=O)c1ccccc1,0.0426
6,CC(C)OC(=O)CC(=O)CC(O)c1ccc(C#N)cc1 (stereo not drawn),0.356
7,[N-]=[N+]=NCc1ccccc1C[C@]1(C(=O)O)N=C(c2ccc(OCCCO)cc2)O[C@H]1c1ccccc1,0.39
8,COC(=O)[C@@]1(Cc2ccc(OC)cc2)[C@H]2c3cc(C(=O)N(C)C)n(Cc4c(OC)[nH]cc(C)c4=O)c3C[C@H]2CN1C(=O)c1ccccc1,0.289
9,O=c1cccc(CCc2ccccc2)o1,0.0466
10,CCCCCCCCCCC(O)C1C=CC2C(=O)N(Cc3ccccc3)C(=O)C2N1n1cnnc1 (stereo not drawn),0.137
11,COC(=O)C[C@@H]1C[C@H](C)[C@]2(O1)C(=O)N(Cc1ccccc1)c1ccc(NC(C)=O)cc12,0.315
12,C=CCOC(=O)[C@@H]1[C@H]2C(=O)O[C@H](c3ccccc3)[C@H](c3ccccc3)N2[C@H](c2ccc(OCCOC(=O)[C@@H]3C[C@@H]4C(=O)NCC(=O)N4[C@@H]3c3cccc(OCCO)c3)cc2)[C@@]12C(=O)Nc1ccc(I)cc12,0.818
13,CCCC[C@H]1OB(O)C[C@H]2C1=C(C)C[C@H]1C(=O)N(Cc3ccccc3)C(=O)[C@H]12,0.951
14,CC1CC/C=C\[C@H]2OC34C=CCN(Cc5ccccc5)C(=O)[C@H]3N(CCCCCO)C(=O)[C@@H]4C2C(=O)O1 (stereo partly drawn),0.155
15,CN(C)CCCNC(=O)[C@@]1(Cc2ccccc2I)c2ccccc2C(=O)N(Cc2ccccc2C(F)(F)F)[C@H]1c1ccc(CO)cc1,-0.935
16,COc1ccc([Si](C)(C)[C@@H]2[C@@H](CC(=O)N3CCC[C@H]3CO)O[C@]3(C(=O)N(C)c4c(Br)cc(C)cc43)[C@H]2C)cc1,0.113
17,COCC1=C2[C@@H](CCc3ccccc3)OB(O)C[C@@H]2[C@@H]2C(=O)N(Cc3ccccc3)C(=O)[C@@H]2C1,0.135
18,COCCOC(=O)N1C(=O)[C@@]2(c3ccccc31)[C@H](C(=O)NC[C@H](O)c1ccccc1)[C@H]1C(=O)O[C@H](c3ccccc3)[C@H](c3ccccc3)N1[C@@H]2c1ccc(OCCO)cc1,0.36

row,Compound,composite z-score
1,C=CC[C@@H](OC(=O)Nc1ccc(OC)cc1)c1ccc(O)c2ccccc12,0.224
2,COCCOC(=O)N1C(=O)[C@@]2(c3cc(C#CCCO)ccc31)[C@H](c1ccccc1OCCO)N1[C@H](c3ccccc3)[C@H](c3ccccc3)OC(=O)[C@H]1[C@@H]2C(=O)N1CCN(c2ncccn2)CC1,0.949
3,CCC[C@@H]1C=C(C(=O)O)[C@H](c2ccc(C)cc2)N1S(=O)(=O)c1ccc(C)cc1,0.854
4,COc1ccc(C(O)C2C=CC3C(=O)N(c4ccccc4)C(=O)C3N2Nc2ccc([N+](=O)[O-])cc2)cc1OCc1ccccc1 (stereo not drawn),1.06
5,O=C/C=C/c1ccc2c(c1)OCO2,0.182
6,CN(C)C(=O)[C@@]1(CCC(=O)OC(C)(C)C)N=C(c2ccc(OCCCO)cc2)O[C@H]1c1ccccc1,0.31
7,C=C(C(=O)CC[C@H](OC(C)=O)c1ccc(OCCO)cc1)C(C)C,0.991
8,O=c1cccc(C=Cc2ccccc2)o1,-0.0239
9,C=CCC(OC(C)=O)[C@@H]1[C@@H](N(Cc2cccc3ccccc23)C(=O)c2cccc3ccccc23)c2cc(OCCCO)ccc2N1C(=O)c1ccc2ccccc2n1 (stereo partly drawn),0.281
10,COc1ccc(CCNC(=O)[C@@]2(c3ccc([N+](=O)[O-])cc3)CC(=O)N(CC34CC5CC(CC(C5)C3)C4)[C@@H]2c2ccc(CO)cc2)cc1,0.268
11,COCCOC(=O)N1C(=O)[C@@]2(c3ccccc31)[C@H](C(=O)Nc1nc3ccccc3s1)[C@H]1C(=O)O[C@H](c3ccccc3)[C@H](c3ccccc3)N1[C@@H]2c1ccc(OCCO)cc1,0.738
12,CC(C)(C)OC(=O)CC[C@@]1(C(=O)NCCN2CCOCC2)N=C(c2ccc(OCCCO)cc2)O[C@@H]1c1ccccc1,0.262
13,C=CC(COC(C)=O)NS(=O)(=O)c1ccc(Br)cc1 (stereo not drawn),0.366
14,[N-]=[N+]=Nc1ccccc1[C@H]1OC(c2ccc(OCCCO)cc2)=N[C@@]1(CCS(=O)(=O)c1ccccc1)C(=O)O,0.0993
15,CC(C)NC(=O)[C@@H]1c2ccccc2C(=O)N(Cc2ccccc2)[C@H]1c1ccc(CO)cc1,0.365
16,COCCOC(=O)N1C(=O)[C@@]2(c3cc(C#CCC(C(=O)OC)C(=O)OC)ccc31)[C@H](c1ccc(O)cc1)N1[C@H](c3ccccc3)[C@H](c3ccccc3)OC(=O)[C@H]1[C@@H]2C(N)=O,1.11
17,CC(C)c1ccc(NN2C(C(O)c3cccc(O)c3)C=CC3C(=O)N(c4ccccc4)C(=O)C32)cc1 (stereo not drawn),0.618
